High-throughput results from PubChem BioAssay.
Compounds with a hit are over-represented: about 4.8% of the library has one in this group of screens.
ATXN2 expr inh = ATXN2 expression inhibition | Potency, µM (titrated, usually from 57 µM), for inactives: at the top dose activity change, negative = inhibition, actives largely listed as inhibitors | HEK-293 ATXN2-luciferase reporter, luminescence, 24 h | 0.72% of 360,000 active; note: potency is the fitted concentration of half-maximal effect; % is set by controls: 0 for no effect and ±100 for the full control effect; nearly all actives have a fitted effect of over 55% in size
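qHTS (up to 57 uM final) was run with 24 h compound exposure of reporter cells at 37 °C. Each well was multiplexed: SteadyGlo luminescence measured ATXN2-luciferase expression after a fluorogenic Gly-Phe-AFC viability readout (25 uM final).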
USP1-UAF1 inh = inhibitors of human USP1/UAF1 deubiquitinase; recombinant USP1/UAF1, Ub-Rhodamine cleavage fluorescence; 0.23% of 390,000 active; AID 743255; Potency, µM (series often up to 57.1 µM), for the others: at the highest dose activity change, negative = inhibition, usual class: inhibitors; O94782; note: potency is the fitted concentration of half-maximal effect; % is set by controls: 0 for no effect and ±100 for the full control effect; nearly all actives have a fitted effect of over 60% in size
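High-throughput fluorogenic screen: 1nM USP1/UAF1 complex, Ub-Rho substrate 150nM final, 50mM HEPES pH 7.8 with 0.5mM EDTA, 0.1 mg/ml BSA, 1mM TCEP and 0.01% Tween-20.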
IL-1B inflam inh = inhibitors of inflammasome signaling (IL-1 beta secretion); THP-1 LPS/ATP IL-1B secretion, AlphaLISA, 16 h; active compounds read low; activity change, % at 57.5 µM; 4.7% of 360,000 active; AID 743279; in the data active = activity change below about -50%; inconclusive = mostly about -30% to -49%; note: % is set by controls: 0 for no effect and ±100 for the full control effect
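THP-1 cells pretreated 1 hr with compounds (up to 57.5 uM final), then stimulated with LPS (250 ng/mL final) plus ATP (1.25 mM final); secreted IL-1B measured by AlphaLISA after 16 hr, decreased signal indicating inhibition.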
USP2a inh = USP2a (human) protease inhibition. 0.01% of 330,000 active. USP2 core, Ub-CHOP2 coupled fluorogenic reporter, 485/531. Potency, µM (doses to about 38.3 µM), without a hit: at the highest dose activity change, negative = inhibition, hits mostly inhibitors. AID 463254. O75604;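 note: potency is the fitted concentration of half-maximal effect; plate controls were DMSO wells for no effect and full inhibition by NEM control for full effect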
Target sequence (O75604 whole entry, looked up): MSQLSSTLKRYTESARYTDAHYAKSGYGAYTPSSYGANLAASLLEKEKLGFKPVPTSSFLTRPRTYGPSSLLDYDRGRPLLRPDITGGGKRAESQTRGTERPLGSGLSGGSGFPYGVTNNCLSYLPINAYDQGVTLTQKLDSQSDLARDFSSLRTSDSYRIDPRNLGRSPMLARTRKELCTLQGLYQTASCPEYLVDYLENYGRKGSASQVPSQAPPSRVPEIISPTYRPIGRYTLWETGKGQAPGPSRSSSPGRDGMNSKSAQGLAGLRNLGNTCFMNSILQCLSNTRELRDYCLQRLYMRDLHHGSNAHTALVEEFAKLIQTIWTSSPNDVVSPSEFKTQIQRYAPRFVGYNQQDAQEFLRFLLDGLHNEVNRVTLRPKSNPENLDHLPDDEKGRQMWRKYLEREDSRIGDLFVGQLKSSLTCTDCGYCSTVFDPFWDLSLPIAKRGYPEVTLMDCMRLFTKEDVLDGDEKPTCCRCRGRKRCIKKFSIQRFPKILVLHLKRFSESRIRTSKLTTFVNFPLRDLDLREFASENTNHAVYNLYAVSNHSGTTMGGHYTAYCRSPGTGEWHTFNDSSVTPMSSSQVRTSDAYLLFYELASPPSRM
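Cell-free coupled assay: 10nM USP2 core preincubated 30min RT with compound in Tris-HCl pH 8.0/CaCl2/CHAPS buffer, then 25nM Ub-CHOP2 and 25nM reporter substrate; fluorescence (Ex 485/Em 531) read after 60min RT, normalized to NEM inhibition, concentration-response curves fitted.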
S2 tox = cell viability loss in ATXN counter-screen. S2 cells (HEK-293 line with an ATXN2-luciferase reporter) viability, CellTiter-Fluor protease fluorescence, 24 h. Potency, µM (highest dose often 56.7 µM), hits mostly cytotoxic. 0.49% of 400,000 active. AID 651635; note: potency is the fitted concentration of half-maximal effect; nearly all actives have a fitted effect of over 40% in size
* marks the source's active call; other numbers are inactive results; i = inactive; ? = inconclusive; . = not tested or not shown. Unless noted, calls come from the whole dose curve; as a rule, active = well fitted curve in the direction sought with a large enough effect; inconclusive = small, poorly fitted or top-dose-only effect, or another doubt; inactive = no such curve, though single readings can be large; an effect the other way counts as inactive or inconclusive.

SMILES | ATXN2 expr inh | USP1-UAF1 inh | IL-1B inflam inh | USP2a inh | S2 tox
CCN(CC(=O)Nc1c(F)cccc1F)C(=O)CCCN1C(=O)c2cccc3cccc(c23)C1=O | . | ? | -51* | . | i
O=C1Nc2ccccc2N=C(c2ccc3c(c2)OCO3)C1N(CCc1ccccc1)C(=O)CSc1ncccn1 (stereo not drawn) | 7% | . | ? | . | 7.9µM*
Cc1onc(-c2ccccc2)c1C(=O)Nc1ncc([N+](=O)[O-])s1 | ? | -2% | -67* | 1% | ?
O=C(C[n+]1cc(-c2ccc(Cl)cc2)n2c1CCC2)N1c2ccccc2Sc2ccccc21 | 21% | -21% | -57* | 1% | i
CN(N)c1nc(-c2ccccc2)cc(-c2ccccc2)n1 | -26% | ? | -64* | 0% | i
CCn1c(=O)c2ccccc2n(Cc2cccc([N+](=O)[O-])c2)c1=O | 11% | -29% | -50* | -1% | i
O=C1N/C(=N\N=C\c2ccccn2)SC1Cc1cccc(SC(F)F)c1 (stereo not drawn) | 18µM* | -17% | 6 | 1% | ?
CC(C(=O)Nc1ccc2c(c1)OCCO2)N(C)CC(=O)Nc1ccccc1Br (stereo not drawn) | 6% | -13% | -9 | -1% | i
Cc1cccc(OCC(=O)Nc2ccc3c(c2)nc(CCN2CCCCC2)n3C)c1 | . | -12% | -50* | 0% | ?
CCc1ccc(NC(=O)CSc2nc3ccccc3c(=O)n2CCNC(C)=O)cc1 | -5% | -6% | . | . | i
O=C1C=C(NC2=CC3OC(c4ccccc4)OCC3OC2=O)CCC1 (stereo not drawn) | -25% | -24% | -117* | 4% | ?
CC(=O)Oc1ccc2c(c1)CC[C@@H]1[C@@H]2CC[C@]2(C)[C@@H](O)CC[C@@H]12 | -9% | . | . | . | ?
FC(F)(F)c1cnc(NNC(=S)Nc2ccc(Cl)cc2)c(Cl)c1 | ? | -22% | -99* | -3% | ?
CC(C)CCNC(=O)c1cccc(Nc2nc3ccccc3n3nnnc23)c1 | . | -26% | . | . | .
Cc1cc(O)c(Sc2ncn[nH]2)cc1NS(=O)(=O)c1ccc(Cl)cc1 | -4% | -20% | 0 | 0% | i
CCn1c(-c2cccc(OC)c2)nc2cc(NC(C)=O)cc(C(=O)N(C)CC3COCCO3)c21 (stereo not drawn) | . | . | . | . | i
COc1ccc(Oc2c(Cl)cnn(-c3ccc(Cl)c(Cl)c3)c2=O)cc1 | ? | -13% | -113* | 0% | ?
O=C(NC(=S)Nc1ccccc1Br)c1ccco1 | 50% | -4% | 22 | 3% | i
COc1cccc(NC(=O)c2cc(Cl)nnc2Cl)c1 | -60% | -15% | -92* | 1% | ?
CN(Cc1ccccc1)C(=O)c1ccc(CSc2nc3cccnc3n2Cc2ccccc2)cc1 | -14% | -4% | . | . | ?
Cn1cccc1-c1nc2ccc(NC(=O)c3ccccc3)cc2[nH]1 | 21% | 1% | 0 | 1% | i
COc1ccc(C(C(=O)NC2CCCC2)N(C(=O)c2ccoc2C)c2ccc(C)cc2)cc1 (stereo not drawn) | -4% | -14% | -18 | 2% | i
O=C(NCC(c1ccco1)N1CCCCC1)c1cccc(S(=O)(=O)Nc2ccc(F)cc2)c1 (stereo not drawn) | -7% | 2% | -4 | 3% | ?
Cc1ccccc1NC(=O)c1nc(S(C)(=O)=O)ncc1Cl | . | -17% | -98* | 1% | .
CN(C)S(=O)(=O)c1ccc(C(=O)NNc2nc(-c3ccccc3)c3cc(Br)ccc3n2)cc1 | -15% | -5% | -60* | -11% | i
COC(=O)c1ccc(CCc2cc(O)c(Br)cc2O)cc1 | ? | -23% | -79* | . | ?
CN1/C(=C/c2cccc[n+]2CCO)Sc2ccccc21 | -10% | -13% | -1 | 1% | i
CCc1nc(N)nc(N)c1-c1ccc(N(C)Cc2ccccc2)c([N+](=O)[O-])c1 | 19µM* | -16% | -98* | . | ?
COc1cc2sc(-c3ccccc3OC)c(-c3ccc(OCCN4CCCCC4)cc3)c2cc1OC | ? | -6% | -4 | 3% | 25µM*
N#CC(C#N)=C1NC2(CCCCC2)Cc2ccccc21 | . | -19% | 5 | 2% | i
